# Test results from PubChem BioAssay (NCATS).
# Where “and” joins values, the source holds several entries; their conditions need not be identical. Identical values can stand only once. Results filed as inconclusive are left out. Unmarked numbers belong to inactive results. Calls of active or inactive are those of the source. Calls follow the shape of the dose curve; as a rule, active = well fitted cell-killing curve with a large enough effect; inconclusive = small, poorly fitted or top-dose-only effect; inactive = flat fitted curve, though single readings scatter.
# Assay: Cellular viability qHTS for adrenocortical cancer (ACC) cell line SW-13 (AID 1963989); also: nearly all actives have a fitted effect of over 65% in size;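 as to activity (max response): cells grown in serum-free medium with ITS supplement; % is scaled to controls: 0 for no effect and ±100 for the full control effect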
# Settings: SW-13 ACC cells viability, CellTiter-Glo, 48 h; activity (max response): stronger effect = lower value
# In short: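 IC50 and maximal-response values come from four-parameter logistic fits of titration data. SW-13 cells in serum-free medium received compounds (up to 46 uM final) for 48 h before CellTiter-Glo luminescence.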
# Potency is read from the fitted curve at half-maximal effect.
SMILES,activity (max response),Potency
Cc1ncc2n1-c1ccc(Cl)cc1C(c1ccccc1F)=NC2,-18.8%,–
CC(C)(C)OC(=O)c1ncn2c1[C@@H]1CCCN1C(=O)c1c(Br)cccc1-2,2.94%,–
CC(Cc1ccccc1)NCCn1cnc2c1c(=O)n(C)c(=O)n2C (stereo unspecified),-22.4%,–
CC[C@]1(O)CC[C@H]2[C@@H]3CCC4=CCCC[C@@H]4[C@H]3CC[C@@]21C,–,3.66 µM (active)
Nc1ccc(N)cc1,5.64%,–
CCCN1CCC[C@@H]2Cc3[nH]ncc3C[C@H]21,1.08%,–
CCCCCCCCCC(CC)c1ccc(S(=O)(=O)O)cc1 (stereo unspecified),–,31.6 µM (active)
O=[N+]([O-])c1ccc([As](=O)(O)O)cc1,4.1%,–
C=C(C)[C@H]1CN[C@H](C(=O)O)[C@H]1CC(=O)O,7.33%,–
c1cc2ccc3cccc4ccc(c1)c2c34,-9.29%,–
C[C@]12CCC(=O)C(O)=C1CC[C@@H]1[C@@H]2CC[C@]2(C)C(=O)CC[C@@H]12,4.45% and 4.46%,–
CNC(C)Cc1ccc2c(c1)OCO2 (stereo unspecified),-2%,–
CN1C(=O)CN=C(c2ccccc2)c2cc(Cl)ccc21,0.469%,–
C=C[C@H]1CN2CCC1C[C@@H]2[C@@H](O)c1ccnc2ccccc12 (stereo partly specified),-20.5%,–
CCN[C@@H](C)Cc1ccccc1,-5.58%,–
CCOC(=O)C1(c2ccccc2)CCN(CCc2ccc(N)cc2)CC1,-18.4%,–
O=C(Nc1ccc(Br)cc1)c1cc(Br)cc(Br)c1O,-19.7%,–
CCOC(C(=O)OCCN(C)C)(c1ccccc1)c1ccccc1,-0.322%,–
COc1cc(C[C@@H](C)N)c(OC)cc1Br,-7.05%,–

SMILES,activity (max response),Potency
COC(=O)[C@]12CCC(C)(C)C[C@H]1[C@H]1C(=O)C=C3[C@@]4(C)C=C(C#N)C(=O)C(C)(C)[C@@H]4CC[C@@]3(C)[C@]1(C)CC2,–,6.31 µM (active)
O=C(CCCN1CCC(n2c(=O)[nH]c3ccccc32)CC1)c1ccc(F)cc1,-18.7%,–
O=c1[nH]c2ccccc2n1C1CCNCC1,4.94%,–
Oc1ccccc1-c1ccccc1,-7.15%,–
CN1C(=S)CN=C(c2ccccc2)c2cc(Cl)ccc21,-3.17%,–
CN1C[C@@H](NS(=O)(=O)N(C)C)C[C@@H]2c3cccc4c3c(cn4C)C[C@H]21,-2.7%,–
CCOC(=O)C(c1c(O)c2ccccc2oc1=O)c1c(O)c2ccccc2oc1=O,16.4%,–
CC(C)c1c(CN(C)C(C)Cc2ccccc2)n(C)n(-c2ccccc2)c1=O (stereo unspecified),5.24%,–
CN(C)CCc1c[nH]c2cccc(O)c12,3.4%,–
Cn1c(CCCCCCC(=O)NO)nc2cc(N(CCCl)CCCl)ccc21,–,15.8 µM (active)
CN(C)CCc1c[nH]c2ccccc12,-12.4%,–
C[C@H]1O[C@@H](O[C@H]2[C@@H](O)C[C@H](O[C@H]3[C@@H](O)C[C@H](O[C@H]4CC[C@@]5(C)[C@H](CC[C@@H]6[C@@H]5CC[C@]5(C)[C@@H](C7=CC(=O)OC7)CC[C@]65O)C4)O[C@@H]3C)O[C@@H]2C)C[C@H](O)[C@@H]1O,–,0.0184 µM (active)
CC1COC2(c3ccccc3Cl)c3cc(Cl)ccc3NC(=O)CN12 (stereo unspecified),-14.7%,–
O=c1n(Cl)c(=O)n(Cl)c(=O)n1Cl,8.14%,–
C[C@H]1[C@H](O)[C@@H](C)/C=C/C=C/CC/C=C/C=C/C=C/C=C/[C@H](O[C@@H]2O[C@H](C)[C@@H](O)[C@H](N)[C@@H]2O)C[C@@H]2O[C@](O)(C[C@@H](O)[C@H](O)CC[C@@H](O)C[C@@H](O)C[C@@H](O)CC(=O)O[C@H]1C)C[C@H](O)[C@H]2C(=O)O,-20.1%,–
Cc1c(N)nc([C@H](CC(N)=O)NC[C@@H](N)C(N)=O)nc1C(=O)N[C@H](C(=O)N[C@@H](C)[C@H](O)[C@@H](C)C(=O)N[C@@H](C(=O)NCCc1nc(-c2nc(C(=O)NCCC[S+](C)C)cs2)cs1)[C@@H](C)O)C(O[C@H]1O[C@H](CO)[C@H](O)[C@@H](O)[C@H]1O[C@H]1O[C@H](CO)[C@@H](O)[C@H](OC(N)=O)[C@@H]1O)c1cnc[nH]1 (stereo partly specified),-30.2%,–
C[C@]12CC[C@H](O)CC1=CC[C@@H]1[C@@H]2CC[C@]2(C)C(=O)CC[C@@H]12,3.86% and -7.41%,–
COC(=O)c1cncn1C(C)c1ccccc1 (stereo unspecified),-8.99%,–
CCN(CC)CCN1C(=O)CN=C(c2ccccc2F)c2cc(Cl)ccc21,2.24%,–

# Assay: Cellular viability qHTS for adrenocortical cancer (ACC) cell line NCI-H295R (AID 1963990); also: nearly all actives have a fitted effect of over 60% in size
# Settings: CellTiter-Glo ATP luminescence, 48 h; series mostly up to 46.1 µM
# In short: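 Adrenocortical carcinoma cells, suspended at 300 000 cells/mL in serum-free DMEM plus ITS, rested overnight before pin transfer of compound. After two days' incubation, ATP-dependent luminescence was recorded and curve-fitted.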
row,SMILES,Potency
1,Cc1ncc2n1-c1ccc(Cl)cc1C(c1ccccc1F)=NC2,inactive
2,CC(C)(C)OC(=O)c1ncn2c1[C@@H]1CCCN1C(=O)c1c(Br)cccc1-2,inactive
3,CC(Cc1ccccc1)NCCn1cnc2c1c(=O)n(C)c(=O)n2C (stereo unspecified),inactive
4,CC[C@]1(O)CC[C@H]2[C@@H]3CCC4=CCCC[C@@H]4[C@H]3CC[C@@]21C,2.91 µM (active)
5,Nc1ccc(N)cc1,inactive
6,CCCN1CCC[C@@H]2Cc3[nH]ncc3C[C@H]21,inactive
7,CCCCCCCCCC(CC)c1ccc(S(=O)(=O)O)cc1 (stereo unspecified),25.1 µM (active)
8,O=[N+]([O-])c1ccc([As](=O)(O)O)cc1,inactive
9,C=C(C)[C@H]1CN[C@H](C(=O)O)[C@H]1CC(=O)O,inactive
10,c1cc2ccc3cccc4ccc(c1)c2c34,inactive
11,C[C@]12CCC(=O)C(O)=C1CC[C@@H]1[C@@H]2CC[C@]2(C)C(=O)CC[C@@H]12,inactive
12,CNC(C)Cc1ccc2c(c1)OCO2 (stereo unspecified),inactive
13,CN1C(=O)CN=C(c2ccccc2)c2cc(Cl)ccc21,inactive
14,C=C[C@H]1CN2CCC1C[C@@H]2[C@@H](O)c1ccnc2ccccc12 (stereo partly specified),inactive
15,CCN[C@@H](C)Cc1ccccc1,inactive
16,CCOC(=O)C1(c2ccccc2)CCN(CCc2ccc(N)cc2)CC1,inactive
17,O=C(Nc1ccc(Br)cc1)c1cc(Br)cc(Br)c1O,10.3 µM (active)
18,CCOC(C(=O)OCCN(C)C)(c1ccccc1)c1ccccc1,inactive
19,COc1cc(C[C@@H](C)N)c(OC)cc1Br,inactive

row,SMILES,Potency
1,COC(=O)[C@]12CCC(C)(C)C[C@H]1[C@H]1C(=O)C=C3[C@@]4(C)C=C(C#N)C(=O)C(C)(C)[C@@H]4CC[C@@]3(C)[C@]1(C)CC2,3.98 µM (active)
2,O=C(CCCN1CCC(n2c(=O)[nH]c3ccccc32)CC1)c1ccc(F)cc1,inactive
3,O=c1[nH]c2ccccc2n1C1CCNCC1,inactive
4,Oc1ccccc1-c1ccccc1,inactive
5,CN1C(=S)CN=C(c2ccccc2)c2cc(Cl)ccc21,inactive
6,CN1C[C@@H](NS(=O)(=O)N(C)C)C[C@@H]2c3cccc4c3c(cn4C)C[C@H]21,inactive
7,CCOC(=O)C(c1c(O)c2ccccc2oc1=O)c1c(O)c2ccccc2oc1=O,inactive
8,CC(C)c1c(CN(C)C(C)Cc2ccccc2)n(C)n(-c2ccccc2)c1=O (stereo unspecified),inactive
9,CN(C)CCc1c[nH]c2cccc(O)c12,inactive
10,Cn1c(CCCCCCC(=O)NO)nc2cc(N(CCCl)CCCl)ccc21,8.91 µM (active)
11,CN(C)CCc1c[nH]c2ccccc12,inactive
12,C[C@H]1O[C@@H](O[C@H]2[C@@H](O)C[C@H](O[C@H]3[C@@H](O)C[C@H](O[C@H]4CC[C@@]5(C)[C@H](CC[C@@H]6[C@@H]5CC[C@]5(C)[C@@H](C7=CC(=O)OC7)CC[C@]65O)C4)O[C@@H]3C)O[C@@H]2C)C[C@H](O)[C@@H]1O,0.0651 µM (active)
13,CC1COC2(c3ccccc3Cl)c3cc(Cl)ccc3NC(=O)CN12 (stereo unspecified),23.1 µM (active)
14,O=c1n(Cl)c(=O)n(Cl)c(=O)n1Cl,inactive
15,C[C@H]1[C@H](O)[C@@H](C)/C=C/C=C/CC/C=C/C=C/C=C/C=C/[C@H](O[C@@H]2O[C@H](C)[C@@H](O)[C@H](N)[C@@H]2O)C[C@@H]2O[C@](O)(C[C@@H](O)[C@H](O)CC[C@@H](O)C[C@@H](O)C[C@@H](O)CC(=O)O[C@H]1C)C[C@H](O)[C@H]2C(=O)O,inactive
16,Cc1c(N)nc([C@H](CC(N)=O)NC[C@@H](N)C(N)=O)nc1C(=O)N[C@H](C(=O)N[C@@H](C)[C@H](O)[C@@H](C)C(=O)N[C@@H](C(=O)NCCc1nc(-c2nc(C(=O)NCCC[S+](C)C)cs2)cs1)[C@@H](C)O)C(O[C@H]1O[C@H](CO)[C@H](O)[C@@H](O)[C@H]1O[C@H]1O[C@H](CO)[C@@H](O)[C@H](OC(N)=O)[C@@H]1O)c1cnc[nH]1 (stereo partly specified),inactive
17,C[C@]12CC[C@H](O)CC1=CC[C@@H]1[C@@H]2CC[C@]2(C)C(=O)CC[C@@H]12,inactive
18,COC(=O)c1cncn1C(C)c1ccccc1 (stereo unspecified),inactive
19,CCN(CC)CCN1C(=O)CN=C(c2ccccc2F)c2cc(Cl)ccc21,inactive
